# Measurements taken from publication PMC7862700, “An all-to-all approach to the identification of sequence-specific readers for epigenetic DNA modifications on cytosine”.
# Experiments:
# Assay in all cases: DAPPL (digital affinity profiling via proximity ligation, sequencing); 10 mM Tris-HCl pH 7.5, 50 mM NaCl, 1 mM DTT, 4% glycerol, room temperature, 30 min; GST-TFs on glutathione beads, 16-mer random dsDNA library, 0.1% formaldehyde crosslink after washing; high values mean tight binding
# [1] = biological target: T1, FLI1 (Homo sapiens, UniProt Q01543 1-452); conditions: protein: recombinant; tags: N-terminal GST; dsDNA, one strand shown
# T1 sequence: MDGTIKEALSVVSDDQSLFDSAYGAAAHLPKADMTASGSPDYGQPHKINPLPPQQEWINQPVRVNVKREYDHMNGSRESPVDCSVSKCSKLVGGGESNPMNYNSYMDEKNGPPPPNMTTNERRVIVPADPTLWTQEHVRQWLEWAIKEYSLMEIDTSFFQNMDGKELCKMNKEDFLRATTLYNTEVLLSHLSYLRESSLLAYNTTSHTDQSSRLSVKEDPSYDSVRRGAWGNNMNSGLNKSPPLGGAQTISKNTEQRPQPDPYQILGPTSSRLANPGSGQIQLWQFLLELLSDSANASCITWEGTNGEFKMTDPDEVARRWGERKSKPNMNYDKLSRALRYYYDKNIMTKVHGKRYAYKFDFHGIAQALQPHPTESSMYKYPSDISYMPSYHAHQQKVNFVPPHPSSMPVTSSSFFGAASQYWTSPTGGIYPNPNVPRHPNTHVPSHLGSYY
# In short: (§1)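 Human transcription factors were made in yeast as GST fusions, captured on glutathione beads and barcoded with DNA. With a tag-only sample included, the pool was incubated with 200 nmole of a random double-stranded 16-mer DNA library in Tris/NaCl/DTT/glycerol buffer at room temperature for 30 min, then crosslinked with 0.1% formaldehyde after washing, ligated by proximity, amplified and sequenced. For binding signal, each hexamer's read frequency for a factor is divided by its frequency for the tag-only sample.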
# [2] = biological target: T2, ELK1 (Homo sapiens, UniProt P19419 1-428); conditions: protein: recombinant; tags: N-terminal GST; dsDNA, one strand shown
# T2 sequence: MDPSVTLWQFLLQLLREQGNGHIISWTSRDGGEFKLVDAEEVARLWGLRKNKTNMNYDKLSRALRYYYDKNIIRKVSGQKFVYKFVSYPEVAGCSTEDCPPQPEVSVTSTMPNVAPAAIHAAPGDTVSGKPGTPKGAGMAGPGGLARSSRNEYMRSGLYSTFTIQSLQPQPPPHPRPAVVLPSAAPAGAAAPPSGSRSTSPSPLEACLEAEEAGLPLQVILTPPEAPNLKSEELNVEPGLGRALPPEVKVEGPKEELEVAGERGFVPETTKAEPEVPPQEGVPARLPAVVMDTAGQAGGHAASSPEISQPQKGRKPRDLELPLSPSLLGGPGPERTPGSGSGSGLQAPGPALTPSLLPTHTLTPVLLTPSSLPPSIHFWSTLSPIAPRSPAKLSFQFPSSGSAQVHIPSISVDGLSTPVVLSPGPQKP
# In short: as §1
# [3] = biological target: T3, GABPA (Homo sapiens, UniProt Q06546 1-454); conditions: protein: recombinant; tags: N-terminal GST; dsDNA, one strand shown
# T3 sequence: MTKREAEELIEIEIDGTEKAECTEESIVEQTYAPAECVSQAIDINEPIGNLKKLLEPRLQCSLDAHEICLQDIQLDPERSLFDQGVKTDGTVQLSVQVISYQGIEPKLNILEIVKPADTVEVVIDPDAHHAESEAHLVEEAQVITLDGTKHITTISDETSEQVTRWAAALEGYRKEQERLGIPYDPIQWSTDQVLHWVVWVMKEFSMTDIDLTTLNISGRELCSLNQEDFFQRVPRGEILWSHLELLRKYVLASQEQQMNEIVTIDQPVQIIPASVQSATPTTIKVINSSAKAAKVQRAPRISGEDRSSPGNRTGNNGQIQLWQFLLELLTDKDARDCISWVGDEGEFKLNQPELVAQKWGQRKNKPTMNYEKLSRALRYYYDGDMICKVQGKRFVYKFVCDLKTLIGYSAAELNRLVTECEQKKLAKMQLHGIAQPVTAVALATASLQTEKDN
# In short: as §1
# [4] = biological target: T4, ERG (Homo sapiens, UniProt P11308 1-479); conditions: protein: recombinant; tags: N-terminal GST; dsDNA, one strand shown
# T4 sequence: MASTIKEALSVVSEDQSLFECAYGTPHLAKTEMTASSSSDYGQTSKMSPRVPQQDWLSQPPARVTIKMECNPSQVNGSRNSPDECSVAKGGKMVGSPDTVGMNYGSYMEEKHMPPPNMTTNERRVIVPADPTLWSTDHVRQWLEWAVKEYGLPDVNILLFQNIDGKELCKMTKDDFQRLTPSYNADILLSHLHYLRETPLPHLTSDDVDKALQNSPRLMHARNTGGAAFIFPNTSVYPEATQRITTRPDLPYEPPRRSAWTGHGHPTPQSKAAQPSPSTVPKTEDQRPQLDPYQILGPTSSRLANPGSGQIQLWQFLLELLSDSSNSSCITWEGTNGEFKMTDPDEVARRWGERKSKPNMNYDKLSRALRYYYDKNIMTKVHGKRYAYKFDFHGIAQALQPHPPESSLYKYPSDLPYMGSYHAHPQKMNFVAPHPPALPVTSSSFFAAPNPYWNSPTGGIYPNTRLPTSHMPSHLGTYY
# In short: as §1
# [5] = biological target: ELF1 (Homo sapiens, UniProt P32519 1-619); conditions: protein: recombinant; tags: N-terminal GST; dsDNA, one strand shown
# ELF1, sequence (P32519 whole entry): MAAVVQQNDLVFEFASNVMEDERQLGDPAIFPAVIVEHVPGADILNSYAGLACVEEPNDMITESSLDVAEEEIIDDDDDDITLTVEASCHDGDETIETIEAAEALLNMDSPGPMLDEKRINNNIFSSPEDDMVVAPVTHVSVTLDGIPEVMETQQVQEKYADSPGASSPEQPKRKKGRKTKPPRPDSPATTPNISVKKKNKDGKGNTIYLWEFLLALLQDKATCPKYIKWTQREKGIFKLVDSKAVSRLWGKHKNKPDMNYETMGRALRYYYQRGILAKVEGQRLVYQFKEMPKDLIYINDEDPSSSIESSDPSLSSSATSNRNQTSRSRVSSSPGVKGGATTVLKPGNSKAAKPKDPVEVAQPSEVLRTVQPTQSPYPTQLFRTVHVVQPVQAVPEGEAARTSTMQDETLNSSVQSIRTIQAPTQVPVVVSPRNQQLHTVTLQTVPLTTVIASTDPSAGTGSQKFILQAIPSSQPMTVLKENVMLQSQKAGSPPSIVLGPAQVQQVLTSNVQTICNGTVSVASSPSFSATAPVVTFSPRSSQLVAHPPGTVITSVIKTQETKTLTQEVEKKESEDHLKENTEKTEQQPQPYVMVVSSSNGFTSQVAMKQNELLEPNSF
# In short: as §1
# [6] = biological target: T5, EHF (Homo sapiens, UniProt Q9NZC4 1-300); conditions: protein: recombinant; tags: N-terminal GST; dsDNA, one strand shown
# T5 sequence: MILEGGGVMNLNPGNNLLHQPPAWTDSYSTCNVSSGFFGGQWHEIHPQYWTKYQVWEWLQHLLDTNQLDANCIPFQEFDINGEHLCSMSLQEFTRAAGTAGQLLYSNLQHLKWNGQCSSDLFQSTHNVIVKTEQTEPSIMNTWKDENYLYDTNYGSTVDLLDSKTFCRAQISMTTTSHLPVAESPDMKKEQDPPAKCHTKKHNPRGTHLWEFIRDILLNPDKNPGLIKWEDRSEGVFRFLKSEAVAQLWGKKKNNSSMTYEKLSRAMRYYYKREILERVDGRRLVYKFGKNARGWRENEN
# In short: as §1
# [7] = biological target: SPI1 (Homo sapiens, UniProt P17947 1-270); conditions: protein: recombinant; tags: N-terminal GST; dsDNA, one strand shown
# In short: as §1
# [8] = biological target: SPIB (Homo sapiens, UniProt Q01892 1-262); conditions: protein: recombinant; tags: N-terminal GST; dsDNA, one strand shown
# SPIB, sequence (Q01892 whole entry): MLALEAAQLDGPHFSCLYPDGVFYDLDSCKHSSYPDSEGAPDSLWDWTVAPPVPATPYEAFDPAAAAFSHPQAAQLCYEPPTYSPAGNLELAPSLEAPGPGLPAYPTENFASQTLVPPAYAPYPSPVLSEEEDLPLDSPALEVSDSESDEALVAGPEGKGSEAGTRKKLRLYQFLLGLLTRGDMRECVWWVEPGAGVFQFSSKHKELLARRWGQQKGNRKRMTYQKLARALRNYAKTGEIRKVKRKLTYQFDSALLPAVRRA
# In short: as §1
# [9] = biological target: T6, ELK3 (Homo sapiens, UniProt P41970 1-407); conditions: protein: recombinant; tags: N-terminal GST; dsDNA, one strand shown
# T6 sequence: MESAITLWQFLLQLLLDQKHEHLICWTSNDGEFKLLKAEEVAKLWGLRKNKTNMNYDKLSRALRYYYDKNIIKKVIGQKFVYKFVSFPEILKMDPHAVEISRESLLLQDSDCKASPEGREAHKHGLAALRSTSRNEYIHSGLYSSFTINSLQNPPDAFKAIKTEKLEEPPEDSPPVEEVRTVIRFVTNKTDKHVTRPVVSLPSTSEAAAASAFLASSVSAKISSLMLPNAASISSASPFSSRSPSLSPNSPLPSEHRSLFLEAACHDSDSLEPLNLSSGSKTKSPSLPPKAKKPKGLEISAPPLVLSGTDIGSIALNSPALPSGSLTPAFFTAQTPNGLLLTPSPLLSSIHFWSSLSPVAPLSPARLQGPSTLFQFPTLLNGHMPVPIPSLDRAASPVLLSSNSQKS
# In short: as §1
# [10] = biological target: T7, FEV (Homo sapiens, UniProt Q99581 1-238); conditions: protein: recombinant; tags: N-terminal GST; dsDNA, one strand shown
# T7 sequence: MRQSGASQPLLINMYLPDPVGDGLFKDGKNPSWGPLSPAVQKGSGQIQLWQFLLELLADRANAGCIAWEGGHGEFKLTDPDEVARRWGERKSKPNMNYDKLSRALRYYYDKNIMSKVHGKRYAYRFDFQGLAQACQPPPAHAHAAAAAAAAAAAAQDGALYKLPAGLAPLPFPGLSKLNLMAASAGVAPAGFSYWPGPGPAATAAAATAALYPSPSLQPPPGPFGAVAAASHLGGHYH
# In short: as §1
# [11] = biological target: ETV5 (Homo sapiens, UniProt P41161 1-510); conditions: protein: recombinant; tags: N-terminal GST; dsDNA, one strand shown
# ETV5, sequence (P41161 whole entry): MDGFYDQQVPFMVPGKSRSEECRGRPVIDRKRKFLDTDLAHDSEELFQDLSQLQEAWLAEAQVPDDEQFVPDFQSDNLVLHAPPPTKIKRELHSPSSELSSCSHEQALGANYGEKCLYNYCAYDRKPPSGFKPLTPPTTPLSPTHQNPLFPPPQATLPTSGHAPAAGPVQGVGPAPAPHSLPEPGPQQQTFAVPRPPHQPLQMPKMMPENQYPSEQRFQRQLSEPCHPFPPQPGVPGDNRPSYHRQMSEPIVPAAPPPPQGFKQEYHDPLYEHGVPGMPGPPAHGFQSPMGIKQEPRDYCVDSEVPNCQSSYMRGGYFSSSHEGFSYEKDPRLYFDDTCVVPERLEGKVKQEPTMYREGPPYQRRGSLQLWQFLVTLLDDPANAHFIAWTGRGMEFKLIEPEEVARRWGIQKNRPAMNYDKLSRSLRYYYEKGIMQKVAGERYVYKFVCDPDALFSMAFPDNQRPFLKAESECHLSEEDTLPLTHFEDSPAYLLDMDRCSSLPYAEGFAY
# In short: as §1
# [12] = biological target: HSF1 (Homo sapiens, UniProt Q00613 1-529); conditions: protein: recombinant; tags: N-terminal GST; chain copies: 3; dsDNA, one strand shown
# HSF1, sequence (Q00613 whole entry): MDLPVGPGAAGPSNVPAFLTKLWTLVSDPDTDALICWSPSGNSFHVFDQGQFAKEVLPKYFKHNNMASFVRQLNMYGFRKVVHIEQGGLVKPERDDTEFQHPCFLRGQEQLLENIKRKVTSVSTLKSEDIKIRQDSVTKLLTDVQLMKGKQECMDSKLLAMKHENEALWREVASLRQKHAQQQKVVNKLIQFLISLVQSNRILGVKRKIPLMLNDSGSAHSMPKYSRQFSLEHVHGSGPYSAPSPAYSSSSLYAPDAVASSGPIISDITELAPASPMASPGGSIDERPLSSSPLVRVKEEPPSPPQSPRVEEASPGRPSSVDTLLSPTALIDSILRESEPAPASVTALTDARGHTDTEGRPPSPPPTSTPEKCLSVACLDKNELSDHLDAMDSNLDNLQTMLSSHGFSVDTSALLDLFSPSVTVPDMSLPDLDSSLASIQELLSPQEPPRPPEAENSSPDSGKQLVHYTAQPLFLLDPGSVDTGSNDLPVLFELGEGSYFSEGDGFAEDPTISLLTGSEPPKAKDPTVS
# In short: as §1
# [13] = biological target: T8, SPIC (Homo sapiens, UniProt Q8N5J4 1-248); conditions: protein: recombinant; tags: N-terminal GST; dsDNA, one strand shown
# T8 sequence: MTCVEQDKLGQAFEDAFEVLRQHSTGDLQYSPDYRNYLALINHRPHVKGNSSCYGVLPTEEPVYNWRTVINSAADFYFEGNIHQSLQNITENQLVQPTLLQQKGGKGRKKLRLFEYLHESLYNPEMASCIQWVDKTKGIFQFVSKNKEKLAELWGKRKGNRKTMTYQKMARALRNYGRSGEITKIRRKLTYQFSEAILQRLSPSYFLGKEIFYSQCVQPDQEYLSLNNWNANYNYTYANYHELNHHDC
# In short: as §1
# [14] = biological target: ELF4 (Homo sapiens, UniProt Q99607 1-663); conditions: protein: recombinant; tags: N-terminal GST; dsDNA, one strand shown
# ELF4, sequence (Q99607 whole entry): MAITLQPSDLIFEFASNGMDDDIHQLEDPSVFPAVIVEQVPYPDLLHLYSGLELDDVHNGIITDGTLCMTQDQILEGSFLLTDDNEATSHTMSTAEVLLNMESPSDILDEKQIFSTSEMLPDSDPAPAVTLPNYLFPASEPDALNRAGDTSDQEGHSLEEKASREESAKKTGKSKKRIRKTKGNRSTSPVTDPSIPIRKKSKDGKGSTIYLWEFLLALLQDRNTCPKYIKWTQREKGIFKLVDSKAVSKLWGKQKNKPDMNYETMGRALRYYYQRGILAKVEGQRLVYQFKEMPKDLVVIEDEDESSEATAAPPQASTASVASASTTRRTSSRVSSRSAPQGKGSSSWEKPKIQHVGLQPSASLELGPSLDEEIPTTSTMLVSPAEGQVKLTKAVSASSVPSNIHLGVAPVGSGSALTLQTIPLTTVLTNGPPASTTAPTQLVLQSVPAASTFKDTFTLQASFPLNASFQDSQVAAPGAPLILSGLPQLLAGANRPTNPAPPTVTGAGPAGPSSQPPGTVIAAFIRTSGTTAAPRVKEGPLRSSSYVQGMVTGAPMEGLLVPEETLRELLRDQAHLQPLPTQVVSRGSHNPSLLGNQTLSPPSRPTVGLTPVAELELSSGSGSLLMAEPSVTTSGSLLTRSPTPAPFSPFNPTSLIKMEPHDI
# In short: as §1
# [15] = biological target: T9, ELK4 (Homo sapiens, UniProt P28324-2 1-405); conditions: protein: recombinant; tags: N-terminal GST; dsDNA, one strand shown
# T9 sequence: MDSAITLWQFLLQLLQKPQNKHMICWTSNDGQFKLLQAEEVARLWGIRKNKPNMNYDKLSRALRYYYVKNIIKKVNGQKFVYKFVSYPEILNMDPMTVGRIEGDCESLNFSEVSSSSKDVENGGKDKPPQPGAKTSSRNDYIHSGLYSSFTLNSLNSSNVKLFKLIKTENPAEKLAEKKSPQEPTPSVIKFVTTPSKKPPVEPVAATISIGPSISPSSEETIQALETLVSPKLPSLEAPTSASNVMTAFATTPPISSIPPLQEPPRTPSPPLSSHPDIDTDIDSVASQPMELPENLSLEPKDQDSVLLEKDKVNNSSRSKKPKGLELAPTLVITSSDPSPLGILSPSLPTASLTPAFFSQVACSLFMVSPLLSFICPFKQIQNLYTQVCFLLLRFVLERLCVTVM
# In short: as §1
# [16] = biological target: T10, ETV2 (Homo sapiens, UniProt O00321 1-342); conditions: protein: recombinant; tags: N-terminal GST; dsDNA, one strand shown
# T10 sequence: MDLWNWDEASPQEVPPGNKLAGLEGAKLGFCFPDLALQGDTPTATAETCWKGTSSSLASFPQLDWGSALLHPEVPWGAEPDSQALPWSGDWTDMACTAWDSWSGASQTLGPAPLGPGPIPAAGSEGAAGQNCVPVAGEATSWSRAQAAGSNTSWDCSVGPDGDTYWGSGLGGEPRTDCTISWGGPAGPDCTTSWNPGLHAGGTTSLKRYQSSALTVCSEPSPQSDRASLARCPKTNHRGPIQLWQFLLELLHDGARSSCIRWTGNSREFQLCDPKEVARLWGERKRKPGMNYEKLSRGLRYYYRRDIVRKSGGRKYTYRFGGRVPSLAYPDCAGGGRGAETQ
# In short: as §1
# [17] = biological target: T11, ELF3 (Homo sapiens, UniProt P78545 1-371); conditions: protein: recombinant; tags: N-terminal GST; dsDNA, one strand shown
# T11 sequence: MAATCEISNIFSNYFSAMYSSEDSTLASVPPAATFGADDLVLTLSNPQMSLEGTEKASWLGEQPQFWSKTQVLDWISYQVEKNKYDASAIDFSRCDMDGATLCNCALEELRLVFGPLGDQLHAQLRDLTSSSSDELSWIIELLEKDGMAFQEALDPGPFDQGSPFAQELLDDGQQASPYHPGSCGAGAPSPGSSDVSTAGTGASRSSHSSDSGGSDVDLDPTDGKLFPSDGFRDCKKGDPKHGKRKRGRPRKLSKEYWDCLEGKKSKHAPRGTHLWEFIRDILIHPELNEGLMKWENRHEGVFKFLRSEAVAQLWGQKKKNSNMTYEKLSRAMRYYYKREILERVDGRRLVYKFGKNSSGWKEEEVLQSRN
# In short: as §1
# [18] = biological target: CRX (Homo sapiens, UniProt O43186 1-299); conditions: protein: recombinant; tags: N-terminal GST; dsDNA, one strand shown
# CRX, sequence (O43186 whole entry): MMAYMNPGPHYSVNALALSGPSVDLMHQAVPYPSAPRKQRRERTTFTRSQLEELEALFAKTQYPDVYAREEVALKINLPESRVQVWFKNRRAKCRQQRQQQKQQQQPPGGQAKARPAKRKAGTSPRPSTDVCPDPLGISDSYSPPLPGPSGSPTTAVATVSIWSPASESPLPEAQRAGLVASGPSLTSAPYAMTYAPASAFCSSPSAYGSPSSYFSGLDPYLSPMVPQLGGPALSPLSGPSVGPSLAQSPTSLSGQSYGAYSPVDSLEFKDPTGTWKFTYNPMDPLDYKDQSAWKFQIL
# In short: as §1
# [19] = biological target: ETV1 (Homo sapiens, UniProt P50549 1-477); conditions: protein: recombinant; tags: N-terminal GST; dsDNA, one strand shown
# ETV1, sequence (P50549 whole entry): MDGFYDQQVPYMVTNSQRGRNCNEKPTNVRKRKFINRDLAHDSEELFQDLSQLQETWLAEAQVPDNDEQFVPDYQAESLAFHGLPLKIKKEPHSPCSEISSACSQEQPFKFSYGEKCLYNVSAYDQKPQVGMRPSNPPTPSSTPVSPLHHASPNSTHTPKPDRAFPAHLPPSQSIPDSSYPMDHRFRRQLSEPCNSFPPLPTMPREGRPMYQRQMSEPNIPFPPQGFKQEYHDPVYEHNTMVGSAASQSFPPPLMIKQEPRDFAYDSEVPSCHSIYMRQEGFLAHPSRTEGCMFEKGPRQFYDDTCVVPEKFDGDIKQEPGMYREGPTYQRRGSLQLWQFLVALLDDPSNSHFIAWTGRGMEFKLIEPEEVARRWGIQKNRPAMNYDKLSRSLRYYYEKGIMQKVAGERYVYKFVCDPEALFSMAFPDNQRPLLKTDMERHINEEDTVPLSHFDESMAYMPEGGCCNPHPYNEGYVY
# In short: as §1
sequence,measurement,setting,value
AAGTTT,binding signal,[1],"1.42 fold enrichment (6-mer frequency, TF over GST control)"
same,binding signal,[2],"1.48 fold enrichment (6-mer frequency, TF over GST control)"
same,binding signal,[3],"1.42 fold enrichment (6-mer frequency, TF over GST control)"
same,binding signal,[4],"1.36 fold enrichment (6-mer frequency, TF over GST control)"
same,binding signal,[5],"1.37 fold enrichment (6-mer frequency, TF over GST control)"
same,binding signal,[6],"1.5 fold enrichment (6-mer frequency, TF over GST control)"
same,binding signal,[7],"1.45 fold enrichment (6-mer frequency, TF over GST control)"
same,binding signal,[8],"1.6 fold enrichment (6-mer frequency, TF over GST control)"
same,binding signal,[9],"1.44 fold enrichment (6-mer frequency, TF over GST control)"
same,binding signal,[10],"1.35 fold enrichment (6-mer frequency, TF over GST control)"
same,binding signal,[11],"1.37 fold enrichment (6-mer frequency, TF over GST control)"
same,binding signal,[12],"1.5 fold enrichment (6-mer frequency, TF over GST control)"
same,binding signal,[13],"1.29 fold enrichment (6-mer frequency, TF over GST control)"
same,binding signal,[14],"1.39 fold enrichment (6-mer frequency, TF over GST control)"
same,binding signal,[15],"1.27 fold enrichment (6-mer frequency, TF over GST control)"
same,binding signal,[16],"1.44 fold enrichment (6-mer frequency, TF over GST control)"
same,binding signal,[17],"1.35 fold enrichment (6-mer frequency, TF over GST control)"
same,binding signal,[18],"1.38 fold enrichment (6-mer frequency, TF over GST control)"
same,binding signal,[19],"1.51 fold enrichment (6-mer frequency, TF over GST control)"
